An excerpt weighted towards active compounds, which were near 4.6% of everything screened.
D1 potentiator: Potentiators of Human D1 Dopamine Receptor: qHTS | D(1A) dopamine receptor (Homo sapiens), P21728 | HEK293 TREx D1 cells, calcium flux, dopamine EC20 potentiation | potentiation, % at 10 µM | 0.036% of 360,000 active | AID 504651, 2011; in the data active = potentiation above about 30%
Target sequence (P21728 whole entry, looked up): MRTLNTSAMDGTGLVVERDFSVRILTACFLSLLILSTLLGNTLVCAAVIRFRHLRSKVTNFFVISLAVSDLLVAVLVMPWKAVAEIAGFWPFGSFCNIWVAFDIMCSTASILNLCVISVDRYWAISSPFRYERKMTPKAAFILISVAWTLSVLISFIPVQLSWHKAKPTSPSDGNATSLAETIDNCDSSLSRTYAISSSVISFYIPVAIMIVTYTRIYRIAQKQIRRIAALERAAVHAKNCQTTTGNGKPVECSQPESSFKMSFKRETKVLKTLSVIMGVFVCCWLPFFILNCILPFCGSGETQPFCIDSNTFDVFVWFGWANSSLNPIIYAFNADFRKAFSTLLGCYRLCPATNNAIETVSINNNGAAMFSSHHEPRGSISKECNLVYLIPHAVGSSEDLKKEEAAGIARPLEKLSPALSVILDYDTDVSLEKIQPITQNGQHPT
D1 antag: Antagonist of Human D 1 Dopamine Receptor: qHTS | D(1A) dopamine receptor (Homo sapiens), P21728 | HEK293 TREx D1 cells, calcium flux, dopamine EC80; stronger effect = lower value | activity change, negative = inhibition, % at 10 µM | 3.2% of 360,000 active | AID 504652, 2011; in the data active = activity change below about -30%
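Tetracycline-induced HEK293 Trex D1 cells, force-coupled to calcium, dye-loaded; compounds added and read 180 s, then EC80 dopamine added and calcium flux tracked kinetically another 180 s.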
TRHR ag: qHTS for Small Molecule Agonists and Allosteric Enhancers of Human TRH Receptor: Primary Screen for Agonists | Thyrotropin-releasing hormone receptor (Homo sapiens), P34981 | TRHR cells, calcium flux fluo-8, FDSS agonist mode | activation, % at 2 µM | 0.18% of 360,000 active
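Agonist-mode FDSS calcium read (Ex 480/Em 530, 1 s cycles) in 1536-well TRHR cells with fluo-8 dye, after 10-cycle baseline and 23 nL compound addition; TRH at EC20 (10 nM final) added afterwards for the enhancer phase.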
TRHR PAM: qHTS for Small Molecule Agonists and Allosteric Enhancers of Human TRH Receptor: Primary Screen for Enhancers; TRHR cells, fluo-8 calcium fluorescence, EC20 TRH enhancement; AID 493056, 2011; 0.66% of 360,000 active; enhancement, % at 2 µM; in the data active = enhancement above about 30%
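Enhancer read-out: after compound pinning and an initial kinetic agonist-mode read, an EC20 of TRH (10 nM final) was injected and fluo-8 calcium signal (Ex 480/Em 530) followed at 1 s/cycle for 100 cycles in TRHR-expressing cells.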
D1 ag: Allosteric Agonists of the Human D1 Dopamine Receptor: qHTS; D(1A) dopamine receptor (Homo sapiens), P21728; HEK293 T-REx D1 cells, calcium flux, agonist mode; activation, % at 2 µM; 1% of 360,000 active
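Agonism was scored from calcium flux recorded over 180 s (1 read/s) after pintool compound addition, following a 10-cycle baseline. Cells were inducible force-coupled HEK293 TREx D1, plated overnight at 30 C and loaded with no-wash calcium dye.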
A number is an active result. Rule as the data show it, unless noted: active = activation above about 30%; inactive = the rest.

For C=CCN1C=CC(=CC=C(C#N)C#N)C=C1 the results were D1 potentiator inactive, D1 antag inactive, TRHR ag 45.8, TRHR PAM inactive and D1 ag 96.5.
`Cc1ccc(C(=O)NCCOc2cccc(C)c2)cc1` gave D1 potentiator inactive, D1 antag inactive, TRHR ag inactive, TRHR PAM inactive and D1 ag inactive.
Screening CCOCc1c(C(=O)Nc2cc(OCC)c(N3CCOCC3)cc2OCC)oc2ccccc12 returned D1 potentiator inactive, D1 antag inactive, TRHR ag inactive, TRHR PAM inactive and D1 ag inactive.
For CCOC(=O)c1c(/N=C/C2=C(O)CCCC2=O)sc(C)c1C the results were D1 potentiator inactive, D1 antag inactive, TRHR ag inactive, TRHR PAM inactive and D1 ag inactive.
For FC(F)Oc1cccc(NC(=S)N2CCN(c3ccccn3)CC2)c1 the results were D1 potentiator inactive, D1 antag -71, TRHR ag inactive, TRHR PAM inactive and D1 ag inactive.
CCCOc1ccc(NC(=O)CC2C(=O)N(CC)C(=S)N2CCNC(C)=O)cc1 (configuration not stated) was read as D1 potentiator inactive, D1 antag inactive, TRHR ag inactive, TRHR PAM inactive and D1 ag inactive.
`CN1N=C(/C=C/c2ccccc2)CCC1=O` gave D1 potentiator inactive, D1 antag inactive, TRHR ag inactive, TRHR PAM inactive and D1 ag inactive.
`COc1ccc(Cn2c(=O)c3oc4ccccc4c3n(CC(=O)Nc3c(C)cccc3C)c2=O)cc1` gave D1 potentiator inactive, D1 antag inactive, TRHR ag inactive, TRHR PAM inactive and D1 ag inactive.
For O=C(Nc1ncccc1O)c1cccc(S(=O)(=O)N2CCc3ccccc32)c1 the results were D1 potentiator inactive, D1 antag inactive, TRHR ag inactive, TRHR PAM inactive and D1 ag inactive.
`CC(C)[C@H](NS(=O)(=O)c1ccc2c(c1)OCCO2)C(=O)OCC(=O)Nc1cccc(Cl)c1Cl` gave D1 potentiator inactive, D1 antag -30.6, TRHR ag inactive, TRHR PAM inactive and D1 ag inactive.
Screening O=S(=O)(c1ccc(NC(=S)N/N=C/c2ccc(N3CCOCC3)cc2)cc1)N1CCOCC1 returned D1 potentiator inactive, D1 antag -44.2, TRHR ag inactive, TRHR PAM inactive and D1 ag inactive.
CCOC(=O)C1CCN(c2nc3ccccc3nc2C(C#N)C(=O)OC(C)C)CC1 (configuration not stated) was read as D1 potentiator inactive, D1 antag inactive, TRHR ag inactive, TRHR PAM inactive and D1 ag inactive.
Screening Cc1[nH]c(=O)[nH]c(=O)c1S(=O)(=O)N1CCCC(C(=O)NCCc2ccccc2)C1 (configuration not stated) returned D1 potentiator inactive, D1 antag inactive, TRHR ag inactive, TRHR PAM inactive and D1 ag inactive.
For Cc1cccc(NC(=O)c2sc3nc4c(cc3c2N)CN(Cc2ccccc2)CC4)c1 the results were D1 potentiator inactive, D1 antag inactive, TRHR ag inactive, TRHR PAM inactive and D1 ag inactive.
`CCOC(=O)c1c(CN2CCOCC2)oc2ccc(OC)cc12` gave D1 potentiator inactive, D1 antag -45.2, TRHR ag inactive, TRHR PAM inactive and D1 ag inactive.
CCOc1ccc(N=C2NC(=O)C(CC(=O)Nc3ccccc3)S2)cc1 (configuration not stated) was read as D1 potentiator inactive, D1 antag inactive, TRHR ag inactive, TRHR PAM inactive and D1 ag inactive.
Screening Cc1cc(OCc2cc(C(=O)N(C)C3CCOC3)no2)cc(C)c1Cl (configuration not stated) returned D1 potentiator inactive, D1 antag -47, TRHR ag inactive, TRHR PAM inactive and D1 ag inactive.
Screening COc1ccc(NC(=O)C2=CC(c3ccc(C)cc3)=NS(=O)(=O)N2C)cc1OC returned D1 potentiator inactive, D1 antag inactive, TRHR ag inactive, TRHR PAM inactive and D1 ag inactive.
